Compound activity from PubChem BioAssay.
PAX8 reporter – inhibitors of PAX8 transcriptional activity in RMG-I cells | RMG-I TPO-luciferase reporter, SteadyGlo, 24 h | inhibition, % at 12.6 µM | 1.2% of 360,000 active | AID 652154;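 active = mean replicate inhibition at least 60% with every replicate also reaching 60%; inconclusive = only one of the two criteria is met; inactive = mean below 60% and not all replicates reaching 60%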;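 also: luciferase light reporting Pax8 driven TPO promoter activity; plate controls were median of neutral control wells for no effect and mitoxantrone controls for full effect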
EWS-Fli inh – inhibitors of EWS/Fli oncoprotein transcriptional activity; 0.67% of 350,000 active; A673 NR0B1-luciferase reporter, viability-normalised; AID 651661; inhibition, % at 12.6 µM;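 active = mean inhibition of at least 50% after viability correction, with every replicate also passing that limit; inconclusive = mean reaches 50% but only one of two replicates passes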;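 also: firefly luciferase signal divided by Alamar Blue viability fluorescence both relative to DMSO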
HIV Env fusion – blocks HIV Env-driven cell-cell fusion. HeLa-JRFL Env/CEM21 cell fusion, luciferase. inhibition, % at 12.3 µM. 1.1% of 360,000 active;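 active = mean replicate inhibition score of at least 50 and every replicate individually at or above 50; inconclusive = only one of the two criteria met; inactive = mean below 50 and not all replicates reaching 50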;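 also: 0% = plate neutral controls and 100% = maraviroc near 300 nM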
PGC1a acetyl inh – lowers PGC1a acetylation signal in U2OS cells. inhibition, % at 15.6 µM. AlphaScreen anti-acetyl-lysine; with virally co-expressed GCN5 acetyltransferase. 0.17% of 350,000 active;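 active = every replicate shows inhibition of at least 40%; inconclusive = mean inhibition at least 40% but some replicate below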;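 also: 0% = neutral control wells and 100% = positive control wells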
INS-1E GSIS act – primary screen for activators of insulin secretion dependent on glucose, INS-1E cells, GLuc reporter luminescence | activation, % at 16.6 µM | AID 743287 | 0.61% of 370,000 active | INS-1E GLuc reporter insulin secretion, 2-3 h;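 active = lowest replicate activation of at least 40%, so every replicate reaches that level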;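 also: 0% = median of neutral control wells and 100% = median of IBMX positive control wells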
F508del corr – CFTR F508del correction in bronchial cells; CFBE cells, YFP halide quenching; stimulated with forskolin plus potentiator P3; % fluorescence drop versus neutral controls; activity (quench increase), % at 7.58 µM; 0.36% of 350,000 active;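 active = mean added fluorescence quench of at least 8% versus neutral control, with both replicates also reaching 8%; inconclusive = only one of the mean or replicate conditions met; inactive = mean below 8% and not both replicates reaching 8%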;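 also: cells transiently co-express mutant CFTR-F508del with the halide-sensitive YFP; corrector assay measuring rescue of mutant channel to the surface after 24 h compound exposure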
An asterisk follows results filed as active; ? = inconclusive; nt = not tested or not shown; [ ] = dose if it differs, or a comment. Sampled rows, rich in hits. Any-hit rate of the full collection: about 2.7%.

SMILES	PAX8 reporter	EWS-Fli inh	HIV Env fusion	PGC1a acetyl inh	INS-1E GSIS act	F508del corr
CCOc1ccc(N2C(=O)Cc3ccccc3C2=O)cc1	-0.4	-5.8	-6.8	43.2*	-6.0	-3.2
CN1C(=O)c2cc(NS(=O)(=O)c3ccc(Cl)cc3)ccc2OC[C@H]2O[C@@H](CC(=O)N3CCc4ccccc4C3)CC[C@H]21	37.3	7.8	-15.8[16.7 µM]	-2.1	-11.7	-2.1
COC/C=C/C1=CC2=CC(=O)C(C)(OC(=O)c3cnc4ccccc4n3)C(=O)C2=CN1Cc1ccc(OC)cc1 (stereo unspecified)	-6.9	-7.1	8.6	8.4	4.6	5.1
COc1ccc2[nH]c3c(N4CCN(Cc5ccc6c(c5)OCO6)CC4)ncnc3c2c1	nt	nt	nt	-27.1	nt	nt
O=C(O)C[C@H]1C=C[C@@H](NC(=O)Nc2ccccc2)[C@@H](CO)O1	6.5	-1.9	11.5[16.7 µM]	2.3	-4.2	2.9
C[C@H](CO)N1C[C@H](C)[C@H](CN(C)S(C)(=O)=O)Oc2ccc(NC(=O)Nc3ccc4c(c3)OCO4)cc2C1=O	nt	5.1	nt	10.2	4.3	-3.6
OC[C@H]1[C@H](c2ccc(C#Cc3ccccc3)cc2)[C@H]2CN(Cc3cncnc3)CCCCN21	4.7	-8.3	nt	-3.1	4.1	1.1
O=c1c2ccccc2sc2ccc(C#CC3(O)CCCCC3)cc12	68.8*	89.2*	14.9	nt	nt	1.1
C[C@@H](O)C#Cc1ccc2c(c1)O[C@H](CN(C)C(=O)C1CCCCC1)[C@@H](C)CN([C@@H](C)CO)S2(=O)=O	nt	0.6	-12.0[16.7 µM]	-4.1	6.8	1.2
C[C@@H]1CCCCO[C@H](CN(C)Cc2ccccc2)[C@H](C)CN([C@H](C)CO)C(=O)c2cc(NC(=O)NC3CCCCC3)ccc2O1	5.1	1.4	1.9[16.7 µM]	-12.8	-15.8	3.1
[N-]=[N+]=Nc1ccccc1C[C@@]1(C(=O)NCc2ccccc2)N=C(c2ccc(OCCCO)cc2)O[C@@H]1c1ccccc1N=[N+]=[N-]	6.3	18.9	59.5*[16.7 µM]	-15.6	nt	-0.2
CO[C@@H]1CN(C)C(=O)c2cc(NC(C)=O)ccc2OC[C@H](C)N(C(=O)c2cnccn2)C[C@H]1C	-17.0	-6.2	5.8[16.7 µM]	4.4	11.5	-1.9
O=C(CCN1CCC(c2ccccc2)C1)c1ccccc1 (stereo unspecified)	nt	-4.4	nt	1.1	9.6	-1.5
O=C1C=CC2(O[C@H](c3ccccc3)[C@@H](c3ccccc3)O2)[C@H](Sc2ccccc2O)C1	34.7	68.0*	-113.2	nt	25.8	-12.1
C[C@@H]1CN([C@@H](C)CO)C(=O)c2cc(NC(=O)CCCCCC(=O)Nc3ccccc3N)ccc2O[C@@H]1CN(C)CC1CCCCC1	42.4	-2.1	nt	1.8	-5.7	1.4
O=C(COc1ccc(-n2cnnn2)cc1)Nc1ccc(F)c(F)c1	9.9	3.2	73.7*	5.9	-0.4	7.1
CCN[C@H]1C[C@H](C)S(=O)(=O)c2sc(S(N)(=O)=O)cc21	0.9	-5.5	6.7	nt	nt	1.9
Cc1nnc2n1N=CC=C(c1ccccc1)S2	22.1	nt	25.8	nt	41.4*	nt
O=C(Cc1cccs1)NNC(=O)c1ccccc1Cl	-4.3	-6.4	nt	nt	14.5	-0.7
CC(=O)Nc1ccc(-c2ccnc3c2CC(C(=O)NCc2cccc(Cl)c2)O3)cc1 (stereo unspecified)	nt	69.6*	-120.9	-13.4	nt	3.4
COc1ccc(S(=O)(=O)Nc2ccc3c(c2)C(=O)N([C@H](C)CO)C[C@H](C)[C@H](CN(C)C(=O)NC2CCCCC2)OCCCC[C@H](C)O3)cc1	13.2	8.3	-190.0[16.7 µM]	-1.0	-37.0	2.0
CC(C)(C)c1ccc(C(=O)O/N=C(\N)c2ccccc2)cc1	30.3	76.1*	-19.1	nt	-7.5	3.0
Cc1cccc(S(=O)(=O)N2C[C@@H](O)COC[C@@H]3O[C@@H](CC(=O)Nc4ccc(-c5ccccc5)cc4)CC[C@H]32)c1	84.0*	4.4	13.9[16.7 µM]	4.3	-23.0	-1.7
CCN(CC)S(=O)(=O)c1cc(NC(=O)C(=O)c2c(-c3ccccc3)cc3ccccn23)ccc1C	nt	nt	77.3*	-26.1	nt	nt
OC(c1ccccc1)(c1nc(-c2cccc(C(F)(F)F)c2)cs1)C(F)(F)F (stereo unspecified)	-4.3	19.9	10.2	5.1	106.3*	-1.2
SMILES	PAX8 reporter	EWS-Fli inh	HIV Env fusion	PGC1a acetyl inh	INS-1E GSIS act	F508del corr
O=C1CN(S(=O)(=O)c2ccccc2)C[C@@H]2[C@H](c3ccc(C#CCc4ccccc4)cc3)[C@@H](CO)N12	nt	-3.7	nt	-4.6	-7.5	0.1
C[C@@H]1CN([C@@H](C)CO)C(=O)Cc2cc(NS(=O)(=O)c3ccc(Cl)cc3)ccc2O[C@@H]1CN(C)CC1CCCCC1	106.3*	-9.1	-5.9[16.7 µM]	2.0	-11.9	5.6
C[C@@H]1CN([C@@H](C)CO)C(=O)c2cccc(NC(=O)Nc3ccc4c(c3)OCO4)c2O[C@H]1CN(C)S(=O)(=O)c1ccccc1	5.7	-0.8	-19.9[16.7 µM]	7.7	9.8	9.0*
C[C@H]1CN([C@@H](C)CO)C(=O)c2cccc(NC(=O)C3CC3)c2O[C@@H]1CN(C)Cc1ccc(Cl)c(Cl)c1	nt	2.5	-4.5[16.7 µM]	0.9	-17.1	0.5
O=C(c1ccc(CNS(=O)(=O)c2ccccc2)cc1)N1CCN(Cc2ccccc2)CC1	nt	nt	79.5*	-1.3	nt	nt
O=C(NCC[C@H]1CC[C@@H](NS(=O)(=O)c2cccc(F)c2)[C@H](CO)O1)C1CCC1	-25.9	13.7	-4.4[16.7 µM]	10.5	3.1	1.4
C[C@@H]1CCCCO[C@H](CN(C)CC2CC2)[C@H](C)CN([C@@H](C)CO)C(=O)c2cc(NC(=O)Nc3cccc4ccccc34)ccc2O1	1.0	-2.7	-14.6[16.7 µM]	-39.6	16.0	0.7
CC1(C)CC(=O)C=C(C#CC2(O)CCCCC2)C1	108.5*	11.3	37.4	35.7	-9.1	-7.9
C[C@@H]1CN([C@H](C)CO)C(=O)c2cc(C3=CCCC3)cnc2O[C@H]1CN(C)C(=O)C1CC1	nt	-9.8	-9.2[16.7 µM]	-8.9	1.4	-3.1
